From PubChem BioAssay (NCI)
About 83,000 compounds went through this panel and 20% of them were active in at least one assay; those are over-represented in the sample as a whole.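 48-hour exposure, single concentration, 96-well plates; percent growth endpoint where 0 means no net growth. Active: below 10.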 Activity calls are given as the source filed them.

System: NCI-H226 lung
Experiment: NCI-60 one-dose screen, 48 h (100 = growth as untreated, 0 = no growth, -100 = all killed)
Details: 10 µM unless noted
Protocol: Growth inhibition of the NCI-H226 human Non-Small Cell Lung tumor cell line is measured as a screen for anti-cancer activity. Cells are grown in 96 well plates and exposed to the test compound for 48 hours. Compounds are tested at a single concentration, which is 10^-5 M for most compounds. The reported endpoint is percent growth (GI% or GIPRCNT), where numbers from 0 - 100% represent growth inhibition, and numbers from -100% - 0 represent cell death. For example, a value of 40 represents 60% growth inhibition. A value of 0 means no net growth occurred over the course of the experiment. A value of -40 indicates 40% of cells at the beginning of the experiment died by the end of the experiment. A value of -100 means all cells are dead at the end of the experiment.
NCI-60 Human Tumor Cell Lines Screen was performed using the standard one-dose NCI protocol, which is described in more detail at https://dtp.cancer.gov/discovery_development/nci-60/default.htm.
Compounds with GIPRCNT values below 10 were considered active. Activity score was based on GIPRCNT using the following formula: […]
Score is 0 for GIPRCNT values of 100 or above, 50 for GIPRCNT values of 0, and 100 for GIPRCNT values of -100.

SMILES | growth
COc1ccc2nccc(/C=C/c3ccnc4ccc(OC)cc34)c2c1 | 131% (inactive)
Fc1ccc(-c2nc(Nc3ccc(-c4nc5ccccc5[nH]4)cc3)nc(N3CCOCC3)n2)cc1 | -64.5% (active)
O=C(/C(=N/O)S(=O)(=O)c1ccccc1)c1cccs1 | 102% (inactive)
Cc1nn(-c2ccccc2)c2ncc3c(c12)C(=O)N(Cc1ccccc1)C3=O | -14.2% (active)
CN(C)c1ccc(/C=C(\C#N)c2nc3ccccc3c(=O)[nH]2)cc1 | 74.1% (inactive)
CCN1CCN(c2cc(-c3cn[nH]c3-c3cc(C)cc(OC)c3)nc(-c3cccnc3)n2)CC1 | 99.7% (inactive)
c1cnc2n[nH]c(Nc3ncnc4c3sc3ncccc34)c2c1 | 93.8% (inactive)
CC(C)[C@H]1CC[C@H]2[C@@H](CC[C@H]3[C@](C)(CN)CCC[C@]23C)C1 | 105% (inactive)
Cc1nc2cc(NC(=O)CN3CCN(CCN4C(=O)c5cccc6cccc(c56)C4=O)CC3)ccc2s1 | 48.6% (inactive)
COc1ccc(-c2nn(-c3ccccc3)cc2/C=C2\SC(=S)N(CCc3ccc(O)cc3)C2=O)cc1 | 86.7% (inactive)
O=C1C(Cl)=C(N=Nc2c(Cl)c(O)c3ccccc3c2O)C(=O)c2ccccc21 | 90.1% (inactive)
O=C(CCc1nnc(Cn2ccnc2)o1)c1nc2ccccc2[nH]1 | 115% (inactive)
COc1ccc(-c2c(N)noc2-c2cc(OC)c3c(c2)OCCO3)cc1 | -17.1% (active)
COc1ccc(C(=O)COc2cccc(/C=C3\Oc4ccc5ccccc5c4C3=O)c2)cc1 | 71.7% (inactive)
CC(NC(=O)C(C)Oc1ccc(Cl)cc1Cl)C(=O)O (stereo not given) | 92.9% (inactive)
COc1ccc2c(c1)/C(=C\c1c[nH]c3ccc(F)cc13)C(=O)N2 | 92.6% (inactive)
COc1ccc(COC(C)=O)cc1 | 104% (inactive)
CCN1C[C@@H](C)n2c(c(O)c3c(=O)n(Cc4ccc(F)c(Cl)c4)nc(C(=O)NC)c32)C1=O | 26.4% (inactive)
O=C(NCCCO)c1cc(Cl)ccc1O | 24.3% (inactive)
O=C(/C=C/c1cc2ccccc2[nH]c1=O)c1ccc(Cl)cc1 | 40.7% (inactive)

SMILES | growth
CN(C)CCCN1c2nc3ccccc3cc2Sc2cc3ccccc3nc21 | 40.1% (inactive)
COc1ccc(-c2cc(Cc3cccs3)c(=O)n(Cn3ccc4ccccc43)n2)cc1 | 104% (inactive)
CCOc1nc(-c2ccccc2)cc2c(O)c(-c3nnco3)[nH]c(=O)c12 | 64.2% (inactive)
Cc1c(N(C)CS(=O)(=O)O)c(=O)n(-c2ccccc2)n1C | 102% (inactive)
Nc1ccc(C2=Nc3cccc4cccc(c34)S2)cc1 | 59.3% (inactive)
c1ccc(Nc2nnc(-c3cc(-c4cccnc4)n(-c4ccccc4)n3)s2)cc1 | 99.8% (inactive)
CCCCCCCCCCCCCCCCCc1nccn1CCO | 97.3% (inactive)
CC(C)[C@]12O[C@H]1[C@@H]1O[C@]13[C@]1(O[C@H]1C[C@H]1C4=C(CC[C@@]13C)C(=O)OC4)[C@@H]2OC(=O)CN(C)C | 10.6% (inactive)
COc1cc(/C=C/C(=O)c2c(-c3ccc(Cl)cc3)nc3sc(C)nn23)cc(OC)c1OC | 68.3% (inactive)
Clc1ccc(CCC(Cn2ccnc2)Sc2c(Cl)cccc2Cl)cc1 (stereo not given) | 90.6% (inactive)
Cc1cc2c(cc1[N+](=O)[O-])NC(CNC(C)C)CC2 (stereo not given) | 93.6% (inactive)
Cc1scc2c1N(C(=O)CN1CCN(C)CC1)c1ccccc1NC2=O | 109% (inactive)
Cn1cc(-c2nc(-c3c[nH]c4ncc(F)cc34)cs2)c2cccnc21 | 98.8% (inactive)
Nc1nc2ncc(CCNc3ccc(C(=O)NC(CCC(=O)O)C(=O)O)cc3)nc2c(=O)[nH]1 (stereo not given) | 102% (inactive)
CCN(CC)CCCNCCCNc1cc(OC)cc2cccnc12 | 81.9% (inactive)
Clc1ccc2nc(Cl)c3ccccc3c2c1 | 71.7% (inactive)
O=C1Cc2cc(CCn3cncn3)c(Cl)cc2N1 | 74.8% (inactive)
Oc1[nH]c2ccc(Cl)cc2c1/C=c1/ccc2c(c1)N=C(c1ccc(C(F)(F)F)cc1)N=2 | 88.7% (inactive)
CC(C)(C)c1cc(O)c(O)c(C(C)(C)C)c1 | 75.6% (inactive)
COc1cc2c(cc1OC)C1CCN3C(=O)CCC3N1CC2 (stereo not given) | 113% (inactive)
